Measured values as given in PubChem BioAssay (NCI).
The panel holds about 79,000 compounds, 15% with a hit somewhere; the sample as a whole holds those more often. Calls of active or inactive are those of the source. Rule as the data show it: active = growth inhibition above about 70%; inactive = the rest.

Tests used:
[1] = NCI Yeast Anticancer Drug Screen. Data for the rad50 strain (AID 155);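 also: 0% = growth of vehicle-only cultures of the same strain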; conditions: S. cerevisiae rad50 strain growth inhibition, hits give high values
Summary of the method: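 Vehicle-treated cultures provide the reference for the growth inhibition reported for compound-exposed, repair-deficient yeast.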

[2] = NCI Yeast Anticancer Drug Screen. Data for the mec2-1 strain (AID 157); conditions: S. cerevisiae mec2-1 strain, hits give high values
Summary of the method: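 Growth inhibition is read against vehicle-treated controls after compound exposure of the mec2-1 yeast strain, which is defective in DNA damage repair or cell cycle control.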

[3] = NCI Yeast Anticancer Drug Screen. Data for the sgs1 mgt1 strain (AID 161);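 also: 0% = growth of cultures given vehicle only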; conditions: S. cerevisiae sgs1 mgt1 strain, hits give high values
Summary of the method: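 Growth of a repair-deficient yeast mutant was monitored after compound treatment and expressed as inhibition relative to vehicle-treated cultures.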

[4] = NCI Yeast Anticancer Drug Screen. Data for the cln2 rad14 strain (AID 165);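 also: 0% = growth equal to vehicle treated cultures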; conditions: S. cerevisiae cln2 rad14 strain, hits give high values
Summary of the method: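 Growth inhibition, relative to vehicle-treated controls, is the read-out. The test organism is a yeast strain with defined genetic alterations, cln2 rad14.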

[5] = NCI Yeast Anticancer Drug Screen. Data for the bub3 strain (AID 167); conditions: S. cerevisiae bub3 mutant strain, hits give high values
Summary of the method: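 Mutant yeast screening strain plus compound; vehicle-treated cultures serve as the 0% inhibition reference.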

[6] = NCI Yeast Anticancer Drug Screen. Data for the mlh1 rad18 strain (AID 175); conditions: S. cerevisiae mlh1 rad18 strain growth inhibition, hits give high values
Summary of the method: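 Cells of a genetically altered yeast strain, deficient in DNA damage repair, were treated with compound. Their growth was then compared with that of vehicle-treated cultures to give inhibition.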

[7] = at 5.0 µM (retest, dose inferred, filed as 0.5)
[8] = at 50.0 µM (retest, dose inferred, filed as 5.0)

Measured: growth inhibition

CC(=O)O[C@]1(C(C)=O)CC[C@H]2[C@@H]3C[C@H](C)C4=CC(=O)NCC[C@]4(C)[C@H]3CC[C@@]21C
active: [1]; [8] 87% | [1]; at 50.0 µM 93.2% | [2]; [8] 91% | [2]; at 50.0 µM 94.6% | [3]; [8] 90% | [3]; at 50.0 µM 88% | [4]; [8] 81% | [4]; at 50.0 µM 90.1% | [5]; [8] 92% | [5]; at 50.0 µM 92% | [6]; [8] 90% | [6]; at 50.0 µM 94.5%
inactive: [1]; [7] 0% | [2]; [7] 20% | [3]; [7] -20% | [4]; [7] 6% | [5]; [7] 14% | [6]; [7] 6%

CCCCNCCCCCCCCCCCl
inactive: [1]; [7] 47% | [2]; [7] 65% | [4]; [7] 60% | [4]; at 50.0 µM 64.8% | [5]; [7] 56%
active: [1]; [8] 98% | [1]; at 50.0 µM 99% | [2]; [8] 99% | [2]; at 50.0 µM 96.5% | [3]; [7] 79% | [3]; [8] 99% | [3]; at 50.0 µM 98.8% | [4]; [8] 98% | [5]; [8] 99% | [5]; at 50.0 µM 97.2% | [6]; [7] 84% | [6]; [8] 99% | [6]; at 50.0 µM 98%

O=C(Cc1ccccc1)c1ccc(O)c(F)c1
inactive: [1]; [7] 4% | [2]; [7] 6% | [3]; [7] 6% | [4]; [7] 4% | [4]; [8] 68% | [5]; [7] 7% | [6]; [7] 7%
active: [1]; [8] 79% | [1]; at 50.0 µM 87.3% | [2]; [8] 85% | [2]; at 50.0 µM 77.5% | [3]; [8] 72% | [3]; at 50.0 µM 80.2% | [4]; at 50.0 µM 72.4% | [5]; [8] 88% | [5]; at 50.0 µM 82.5% | [6]; [8] 84% | [6]; at 50.0 µM 83.7%

Cc1cc2nc(CS)[nH]c2cc1C
inactive: [1]; [7] -13% | [1]; [8] 41% | [1]; at 50.0 µM 66.3% | [2]; [7] 4% | [2]; [8] 44% | [2]; at 50.0 µM 51.9% | [3]; [7] 15% | [4]; [7] 31% | [4]; [8] 51% | [4]; at 50.0 µM 43.2% | [5]; [7] 26% | [5]; at 50.0 µM 55.9% | [6]; [7] -13% | [6]; [8] 61% | [6]; at 50.0 µM 44.2%
active: [3]; [8] 70% | [3]; at 50.0 µM 70.8% | [5]; [8] 85%

COc1ccccc1OC(=O)Oc1ccccc1OC
inactive: [1]; [7] -1% | [1]; [8] 19% | [1]; at 50.0 µM 36.6% | [2]; [7] -3% | [2]; [8] -3% | [2]; at 50.0 µM -11.1% | [3]; [7] -1% | [3]; [8] 12% | [3]; at 50.0 µM 9.45% | [4]; [7] 4% | [4]; [8] 4% | [4]; at 50.0 µM -37.4% | [5]; [7] 1% | [5]; [8] 9% | [5]; at 50.0 µM 57.8% | [6]; [7] -4% | [6]; [8] -5% | [6]; at 50.0 µM 50%

Cc1nc(-n2nc(-c3ccccc3)cc2-c2ccccc2)sc1C(/C=C\c1ccc([N+](=O)[O-])cc1)=N/NC(=S)NN
inactive: [1]; [7] 4% | [1]; at 50.0 µM 61.3% | [2]; [7] 3% | [2]; at 50.0 µM 37.1% | [3]; [7] 11% | [4]; [7] 0% | [4]; [8] 67% | [4]; at 50.0 µM 10.8% | [5]; [7] 25% | [5]; at 50.0 µM 65.7% | [6]; [7] -2% | [6]; at 50.0 µM 64.8%
active: [1]; [8] 87% | [2]; [8] 86% | [3]; [8] 91% | [3]; at 50.0 µM 80.7% | [5]; [8] 88% | [6]; [8] 80%

Cc1ccc(-c2c3c(cc4cc(C)ccc24)C(=O)OC3=O)cc1
inactive: [1]; [7] 12% | [1]; [8] 26% | [1]; at 50.0 µM 14.8% | [2]; [7] -2% | [2]; [8] 12% | [2]; at 50.0 µM 6.85% | [3]; [7] -1% | [3]; [8] 27% | [3]; at 50.0 µM 17.9% | [4]; [7] 4% | [4]; [8] 6% | [4]; at 50.0 µM 15.2% | [5]; [7] 1% | [5]; [8] 4% | [5]; at 50.0 µM 15.8% | [6]; [7] -2% | [6]; [8] 25% | [6]; at 50.0 µM 32.9%

O/N=C(/C[n+]1csc2ccccc21)c1ccccc1
active: [1]; [8] 82% | [2]; at 50.0 µM 79.5% | [3]; [8] 87% | [3]; at 50.0 µM 73.7% | [5]; [8] 76% | [5]; at 50.0 µM 76.8% | [6]; [8] 88%
inactive: [1]; [7] -6% | [1]; at 50.0 µM 35.3% | [2]; [7] -8% | [2]; [8] 34% | [3]; [7] -9% | [4]; [7] -6% | [4]; [8] 32% | [4]; at 50.0 µM 37% | [5]; [7] 12% | [6]; [7] 1% | [6]; at 50.0 µM 48%

N#CC(C#N)=C(c1ccccc1)c1ccccc1
inactive: [1]; [7] -8% | [2]; [7] 13% | [3]; [7] 18% | [4]; [7] -33% | [5]; [7] -6% | [6]; [7] -4%
active: [1]; [8] 99% | [1]; at 50.0 µM 97.4% | [2]; [8] 100% | [2]; at 50.0 µM 99.5% | [3]; [8] 99% | [3]; at 50.0 µM 99.4% | [4]; [8] 99% | [4]; at 50.0 µM 99.5% | [5]; [8] 100% | [5]; at 50.0 µM 99.3% | [6]; [8] 100% | [6]; at 50.0 µM 99.4%

O=S1(=O)CC(Cl)(Cl)C1
active: [4]; at 50.0 µM 75.3%
inactive: [1]; [7] 3% | [1]; [8] 49% | [1]; at 50.0 µM 19.6% | [2]; [7] 3% | [2]; [8] 52% | [2]; at 50.0 µM 2.85% | [3]; [7] 7% | [3]; [8] 20% | [3]; at 50.0 µM 15.1% | [4]; [7] -1% | [4]; [8] 25% | [5]; [7] 4% | [5]; [8] 58% | [5]; at 50.0 µM -17.8% | [6]; [7] 5% | [6]; [8] 58% | [6]; at 50.0 µM 11.6%
